ELG1 genotox – inducers of genotoxicity in HEK293T ELG1-luciferase cells; HEK293T ELG1-luciferase reporter, luminescence, 16 h; Potency, µM (doses to about 46 µM), without a hit: top-dose activity change, positive = activation, hits mostly activators; 330,000 tested, 1.3% active; AID 504466; further: % of control where 0% means no effect; nearly all actives have a fitted effect of over 60% in size
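Luminescence read-out: rising ELG1-luciferase signal, reflecting elevated ELG1 protein under genetic stress, flags genotoxic compounds. Cells were treated for 16 hr at 37 °C before ONE-Glo detection.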
NPC1 promoter act – NPC1 promoter activation; AID 485313; Huh7 NPC1 promoter luciferase reporter, 24 h; Potency, µM (titrated, usually from 9.22 µM), for the others: at the highest dose activation, usual class: activators; 320,000 tested, 2.4% active; further: % of control where 0% means no effect; nearly all actives have a fitted effect of over 60% in size
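NPC1 promoter–luciferase Huh7 cells; 24 h compound; luminescence.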
FLuc modulator – firefly luciferase modulation, counter-screen for miR-21 project; purified FLuc, Km substrates, luminescence inhibition; Potency, µM (highest dose often 57.5 µM), for the others: at the top dose activity change, negative = inhibition, hits mostly inhibitors; 360,000 tested, 6.9% active; AID 588342;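 further: plate controls were vehicle for no effect and reference inhibitor for full effect; nearly all actives have a fitted effect of over 55% in size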
Target sequence (P08659 whole entry, looked up): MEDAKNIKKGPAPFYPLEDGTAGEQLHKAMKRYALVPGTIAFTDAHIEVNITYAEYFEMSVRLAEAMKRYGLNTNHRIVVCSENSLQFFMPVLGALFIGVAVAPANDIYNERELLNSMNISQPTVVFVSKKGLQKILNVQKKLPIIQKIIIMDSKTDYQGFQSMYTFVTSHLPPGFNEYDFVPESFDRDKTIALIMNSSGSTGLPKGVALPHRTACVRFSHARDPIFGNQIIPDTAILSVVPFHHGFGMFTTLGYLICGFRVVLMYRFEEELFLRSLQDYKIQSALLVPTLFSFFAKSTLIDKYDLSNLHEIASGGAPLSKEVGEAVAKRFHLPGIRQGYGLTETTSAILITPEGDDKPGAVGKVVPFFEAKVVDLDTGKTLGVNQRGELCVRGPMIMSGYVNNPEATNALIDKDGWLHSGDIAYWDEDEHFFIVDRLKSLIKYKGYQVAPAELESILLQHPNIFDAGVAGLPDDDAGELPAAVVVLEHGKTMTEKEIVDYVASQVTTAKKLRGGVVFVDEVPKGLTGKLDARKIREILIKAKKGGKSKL
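Purified P. pyralis luciferase, 10 nM final, with Km-level 10 uM D-luciferin and 10 uM ATP in 50 mM Tris acetate pH 7.5, 10 mM Mg acetate, 0.01% Tween-20, 0.05% BSA; 6-point qHTS titration about 60 µM downward; luminescence read.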
KinaseGlo FLuc – blocks Kinase-Glo luciferase, a counter-screen artifact | Q27757 | 200,000 tested, 0.28% active | Potency, µM (top dose mostly 38.3 µM), without a hit: at the top dose activity change, negative = inhibition, actives largely listed as inhibitors | Kinase-Glo luciferase, ATP luminescence, 8 min; further: on the % scale 0 is the no-effect control and ±100 the full control effect; nearly all actives have a fitted effect of over 60% in size
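Kinase-Glo luciferase light output from ATP and luciferin was measured with 10 uM ATP, within the enzyme's linear range. Buffer: 50 mM imidazole pH 7.2, 50 mM KCl, 7 mM MgCl2, 0.01% Tween 20, 0.05% BSA; luminescence read after 8 min at ambient temperature.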
SMN2 splice enh – increases expression of the SMN2 splice variant | HEK293 SMN2-luciferase splicing reporter, luminescence, 30-36 h | Potency, µM (doses to about 46.1 µM), inactives show at the highest dose activity change, positive = activation, hits mostly activators | 210,000 tested, 2.8% active; further: % of control where 0% means no effect; nearly all actives have a fitted effect of over 55% in size
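qHTS luciferase splicing reporter: luminescence rises when SMN2 exon 7 is included in transfected HEK293 cells. Compound exposure lasted 30-36 h at 37C, with 4.5 mM final sodium butyrate as control, followed by a ONE-Glo read.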
Rab9 promoter act – Rab9 promoter activation. Huh7 Rab9 promoter-luciferase reporter, luminescence, 24 h. Potency, µM (highest dose often 9.22 µM), for inactives: top-dose activation, negative = inhibition, actives largely listed as activators. AID 485297. 320,000 tested, 2.8% active; further: % of control where 0% means no effect; nearly all actives have a fitted effect of over 60% in size
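Luminescence read-out: Huh7 cells stably expressing Rab9-luciferase, treated 24 h with compound at 37 °C, then lysed with luciferase reagent for 10 min at ambient before reading.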
* = called active by the depositor; ? = inconclusive; · = no result given; [ ] = another dose, or the depositor's remark. Hits are enriched below; roughly 7.5% of the tested compounds scored in any of these assays. The call rests on the fitted dose curve; in most records, active means well fitted curve in the direction sought with a large enough effect; inconclusive means small, poorly fitted or top-dose-only effect, or another doubt; inactive means no such curve, though single readings can be large; an effect the other way counts as inactive or inconclusive. Potency means the concentration at half of the fitted maximal effect.

SMILES	ELG1 genotox	NPC1 promoter act	FLuc modulator	KinaseGlo FLuc	SMN2 splice enh	Rab9 promoter act
CC(C)NS(=O)(=O)c1ccc2nc(NC(=O)c3cncc(Br)c3)sc2c1	·	·	19µM*	·	·	·
COc1ccccc1N1CCN(C(=O)c2nn(-c3ccc(C)cc3)c(=O)n(C)c2=O)CC1	·	·	4%	·	·	·
Oc1ccccc1N=Nc1nc(-c2ccccc2)c(-c2ccccc2)[nH]1	0%	-17%	?	-9%	-120%	-18%
CCOc1ccc(C(=O)Nc2ccc3nc(SCC(=O)N4CCc5ccccc54)sc3c2)cc1	·	·	-7%	·	·	·
Cc1ccccc1-c1nc(NC(=O)CSc2ncnc3sc4c(c23)CCCC4)ns1	·	·	0%	·	-6%	·
O=C(NC1CCCCC1)c1n[nH]c2c1CC(c1ccccc1)CC2 (stereo not drawn)	?	2.2µM*	3µM*	·	·	1.8µM*
O=C(N/N=C/c1ccc(OCC(=O)N2CCCCC2)cc1)c1ccccc1O	1%	13%	15µM*	1%	2%	12%
O=C(CN1C(=O)/C(=C/c2ccccc2)SC1=S)NC1CCS(=O)(=O)C1 (stereo not drawn)	-1%	-8%	-18%	·	·	0%
COc1ccc(-c2nc(C#N)c(NCCCn3ccnc3)o2)cc1OC	?	24%	15µM*	17%	6.3µM*	20%
O=C(N/N=C/C1CC2CCC1C2)C1CC1 (stereo not drawn)	2%	3%	0%	·	·	-5%
Cc1nc2c(cc1C#N)C(=O)c1ccccc1-2	3%	-2%	2%	-5%	6%	2%
COc1cccc(OC)c1OCCCOc1cccc2cccnc12	13%	?	17µM*	-8%	?	3.2µM*
O=c1c2ccccc2sc2ccc(Cl)cc12	11%	26%	?	-1%	29%	21%
COc1cccc(-c2nc(-c3ccc(NC(=O)c4cccs4)cc3)no2)c1	14%	30%	13µM*	0%	-17%	?
COc1cc(/C=N/NC(=O)c2cccc(NC(=O)c3ccccc3C)c2)ccc1O	-10%	12%	19µM*	·	·	-1%
Cn1c(/C=C/c2ccc(Cl)cc2)nc2ccccc2c1=O	?	4µM*	3.8µM*	·	·	2.8µM*
Cc1cc(Cl)c2oc(C(=O)N(C)Cc3nccn3C)c(C)c2c1	6%	-3%	-1%	·	·	-4%
Cc1ccc(C)c(N2CCN(C(=O)c3cc(S(=O)(=O)N4CCCCCC4)cn3C)CC2)c1	·	·	-1%	·	·	·
c1ccc(CSc2nnc(-c3cccs3)o2)cc1	?	2.8µM*	12µM*	-3%	?	?
COc1ccc(C2NC(=O)N(C)C3=C2C(=O)N(c2ccc(C)cc2)C3)cc1 (stereo not drawn)	·	·	-6%	·	-5%	·
CC(=O)c1c(C)nc(-c2ccccc2)nc1N	11%	19%	?	-2%	·	13%
Cc1cc(Cl)c2oc(C(=O)N(C)C3CCOC3)c(C)c2c1 (stereo not drawn)	?	?	21µM*	·	·	4µM*
CC(=O)Oc1ccc(-c2ccc(C(=O)O)cc2)cc1	5%	-3%	?	2%	21%	-7%
CCC(Cn1nnc2ccccc2c1=O)NC(=O)Nc1cc(Cl)ccc1OC (stereo not drawn)	·	·	-8%	·	6%	·
Cc1cc(=O)[nH]c(N/N=C/c2ccccc2Cl)n1	5%	15%	-12%	·	·	19%
SMILES	ELG1 genotox	NPC1 promoter act	FLuc modulator	KinaseGlo FLuc	SMN2 splice enh	Rab9 promoter act
CC(=O)Nc1cccc(NC(=O)c2ccc(C(=O)Nc3cccc(NC(C)=O)c3)nc2)c1	11%	15%	3.8µM*	-11%	16%	17%
Cc1nc2ccc(NC(=O)c3cccc(C(F)(F)F)c3)cc2o1	?	5%	-19%	7%	4%	-5%
COc1ccc(C2NC(=O)C(C#N)=C(S)N2c2ccc(C)cc2)cc1OC (stereo not drawn)	2%	-1%	19µM*	0%	17%	-2%
Cc1nc2ccc(NC(=O)c3cc([N+](=O)[O-])cc([N+](=O)[O-])c3Cl)cc2s1	?	-26%	12µM*	0%	2%	-36%
Cc1ccccc1NC(=O)Cn1nc(-c2ccc(F)cc2)c2cnc3ccccc3c21	·	·	-1%	·	·	·
CC(=O)Nc1nc(-c2ccc([N+](=O)[O-])cc2)cs1	2%	18%	1%	-2%	-19%	?
COc1ccc(C(=O)Nc2ccc(C(=O)Nc3cccc(C)c3)cc2)cc1	13µM*	-8%	3%	·	·	-11%
Cc1c(C(=O)N2CCC(c3nc4ccccc4s3)CC2)oc2ccc(Cl)cc12	·	·	-15%	·	·	·
COc1ccc(/C=C/c2ccccc2)cc1[C@H]1[C@@H]2C=CCC[C@@]2(C)C(=O)N1Cc1ccccc1	-1%	0%	13µM*	·	·	0%
Cc1cccc(OCCCCn2nnc3sc4c(c3c2=O)CCC(C)C4)c1 (stereo not drawn)	·	·	1%	·	4%	·
COc1ccc2oc(=O)c(/C(C)=N/Nc3ccccc3)cc2c1	-1%	-1%	24µM*	1%	-26%	-7%
CCOc1ccc(-c2nnc(SCC(=O)NCCC(C)C)nc2-c2ccc(OCC)c(OC)c2)cc1OC	·	·	-4%	·	·	·
C(=N\Nc1ncnc2nc[nH]c12)/c1cccs1	16µM*	?	13µM*	-22%	35µM*	?
CN(C)c1cccc(/C=C(\C#N)c2ccccc2)c1	4.1µM*	?	1.2µM*	·	·	0.5µM*
O=C(O)c1ccc(-n2ncc3c2/C(=C/c2cccc([N+](=O)[O-])c2)CC3)cc1	15%	1.6µM*	11µM*	·	·	2.8µM*
COc1ccc(C(=O)NCc2ccc3c(c2)CCN3C(=O)c2ccncc2)cc1	·	·	-18%	·	·	·
COc1ccccc1CNC(=O)CCc1c(C)nn(-c2ccc(N3CCOCC3)nn2)c1C	·	·	-3%	·	·	·
Cc1cc(=O)[nH]c(N/N=C/c2cccs2)n1	8%	12%	17µM*	-6%	6%	12%
COc1ccc(OC)c(S(=O)(=O)NCc2cc(-c3ccccc3)no2)c1	0%	0%	-5%	·	·	1%
CC(=O)Nc1ccc(-c2csc(-c3cccnc3)n2)cc1	6.5µM*	2.8µM*	7.6µM*	·	·	?
COc1cc(C2NC(=O)C(C#N)=C(S)N2c2ccc(C)cc2)ccc1OC(C)C (stereo not drawn)	?	1%	15µM*	2%	-31%	0%
O=C(CSc1nnc2[nH]c(=O)cc(-c3ccccc3)n12)Nc1ccc(OC(F)(F)F)cc1	·	·	2.4µM*	·	·	·
Cc1c(CC(=O)N[C@H](C(=O)O)C(C)C)c(=O)oc2cc3c(cc12)CCC(C)(C)O3	?	2.8µM*	11µM*	·	·	1.8µM*
O=C(CSc1n[nH]c(=O)n1Cc1ccco1)c1ccc2c(c1)OCCO2	?	29%	15µM*	·	·	?
CCC(=O)Nc1ccc(-c2csc(NNC(C)=O)n2)cc1	0%	-5%	-7%	3%	-10%	-3%
O=C(OCCCCOC(=O)c1ccccc1)c1ccccc1	-2%	-7%	-1%	·	·	-6%

Screens from PubChem BioAssay.
